Screening data as filed in PubChem.
IL1B secr inh: qHTS for Inhibitors of Inflammasome Signaling: IL-1-beta AlphaLISA Primary Screen | AID 743279, 2014 | activity change, % at 57.5 µM | THP-1 LPS/ATP IL-1B secretion, AlphaLISA, 16 h; stronger effect = lower value | 4.7% of 360,000 active; in the data active = activity change below about -50%; inconclusive = mostly about -30% to -49%; also: % is scaled to controls: 0 for no effect and ±100 for the full control effect
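Secreted IL-1B measured by AlphaLISA bead assay after 16 h compound exposure of THP-1 cells; compounds (final up to 57.5 uM) added 1 h before LPS (250 ng/mL) and ATP (1.25 mM) stimulation; lower signal means less secretion.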
TGFb SMAD3 inh: qHTS for Inhibitors of TGF-b | HepG2 CAGA-GFP TGF-b/SMAD3 reporter, GFP fluorescence, 18 h; TGF-beta stimulated, 500 pg/mL final | 1.2% of 410,000 active | Potency, µM (doses to about 46.1 µM), inactives show top-dose activity, negative = inhibition, usual class: inhibitors; also: potency is read from the fitted curve at half-maximal effect; % is scaled to controls: 0 for no effect and ±100 for the full control effect; nearly all actives have a fitted effect of over 65% in size
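GFP signal (ex488/em500-530) from TGF-beta-stimulated HEPG2 CAGA-GFP cells, 500 pg/mL final, 18 h at 37 degrees C in DMEM plus 1% FBS, normalized to unstimulated and DMSO-stimulated controls.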
DT40 TDP1 no CPT: qHTS for Inhibitors of human tyrosyl-DNA phosphodiesterase 1 (TDP1): qHTS in cells in absence of CPT; Potency, µM (top dose mostly 46.2 µM), for inactives: at the highest dose activity change, negative = growth inhibition, usual class: inhibitors; AID 686978, 2013; 15% of 420,000 active; DT40 Tdp1-/- hTDP1 cells, no CPT, ATP luminescence, 48 h; also: potency is read from the fitted curve at half-maximal effect; % is scaled to controls: 0 for no effect and ±100 for the full control effect; nearly all actives have a fitted effect of over 55% in size
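A cellular qHTS used chicken DT40 cells lacking endogenous Tdp1 but carrying stably transfected human TDP1. Compounds were applied without camptothecin, and cell growth kinetics were judged by ATP-dependent luminescence after ≥48 hr.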
HepG2 tox: qHTS for Inhibitors of TGF-b: Cytotox Counterscreen; Potency, µM (titrated, usually from 46.1 µM), for the others: top-dose activity change, negative = cytotoxicity, most hits filed as cytotoxic; HepG2 CAGA-GFP viability, ATP luminescence, 18 h; 0.76% of 410,000 active; AID 588856, 2011; also: potency is read from the fitted curve at half-maximal effect
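HepG2 CAGA-GFP cells (1000/well, DMEM with 1% FBS) received compound, then TGF-beta at 500 pg/mL final, and were incubated 18 hours at 37 degrees C. Viability was read by CellTiter-Glo luminescence. Media-only wells were set as complete cell-killing and DMSO as no toxicity.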
TDP1 cell CPT: qHTS for Inhibitors of human tyrosyl-DNA phosphodiesterase 1 (TDP1): qHTS in cells in presence of CPT | chicken DT40 Tdp1-/-;hTDP1 cells + 20 nM CPT, ATP luminescence, 48 h | Potency, µM (series often up to 46.2 µM), without a hit: at the top dose activity change, negative = growth inhibition, most hits filed as inhibitors | AID 686979, 2013 | 12% of 420,000 active; also: potency is read from the fitted curve at half-maximal effect; % is scaled to controls: 0 for no effect and ±100 for the full control effect; nearly all actives have a fitted effect of over 55% in size
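Chicken DT40 Tdp1-/- cells complemented with human TDP1, 400 cells/well, exposed to compounds plus 20 nM camptothecin for at least 48 h at 37 C; viability read as ATP content by CellTiter-Glo luminescence.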
ASM inhibitor: Inhibitors of Secretory Acid Sphingomyelinase (S-ASM): qHTS; 0.006% of 340,000 active; AID 504937, 2011; Potency, µM (series often up to 57.5 µM), for inactives: top-dose activity change, negative = inhibition, hits mostly inhibitors; placental ASM, HMU-PC fluorogenic substrate, 60 min; Sphingomyelin phosphodiesterase (Homo sapiens), P17405; also: potency is read from the fitted curve at half-maximal effect
Target sequence (P17405 47-631 limits assumed): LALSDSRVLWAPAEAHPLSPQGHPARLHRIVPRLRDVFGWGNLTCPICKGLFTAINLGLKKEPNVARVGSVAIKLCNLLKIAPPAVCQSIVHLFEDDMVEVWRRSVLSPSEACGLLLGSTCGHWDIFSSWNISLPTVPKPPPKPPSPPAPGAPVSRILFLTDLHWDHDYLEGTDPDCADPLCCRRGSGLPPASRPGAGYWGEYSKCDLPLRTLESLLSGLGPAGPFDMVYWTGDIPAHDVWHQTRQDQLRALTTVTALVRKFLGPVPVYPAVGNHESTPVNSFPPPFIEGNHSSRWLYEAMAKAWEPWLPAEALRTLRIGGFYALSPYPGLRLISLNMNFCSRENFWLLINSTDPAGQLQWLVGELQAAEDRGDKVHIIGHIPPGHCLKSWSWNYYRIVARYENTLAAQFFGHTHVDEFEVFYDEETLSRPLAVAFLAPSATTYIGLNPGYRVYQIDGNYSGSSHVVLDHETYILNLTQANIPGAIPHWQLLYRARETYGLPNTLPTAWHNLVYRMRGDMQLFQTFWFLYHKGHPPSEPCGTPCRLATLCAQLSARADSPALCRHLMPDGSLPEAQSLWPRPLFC
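Steps: dispense placental human ASM, pin compound, wait 10 min at room temperature, add HMU-PC0 substrate at 9 uM final, incubate 60 min at 37 °C, add stop solution raising pH to 10, read fluorescence.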
* hit, by the source's call; [ ] = dose if it differs, or a comment. In the library only some 19% were active in any assay of this set; here they are far more common. Unless noted, calls follow the shape of the dose curve; as a rule, active = well fitted curve in the direction sought with a large enough effect; inconclusive = small, poorly fitted or top-dose-only effect, or another doubt; inactive = no such curve, though single readings can be large; an effect the other way counts as inactive or inconclusive.

For C=C1C(C(=O)Nc2ccc(OC)cc2)C1C(=O)Nc1ccc(OC)cc1 (stereo unspecified) the results were IL1B secr inh 8, TGFb SMAD3 inh -13%, DT40 TDP1 no CPT -4%, HepG2 tox -39%, TDP1 cell CPT -2% and ASM inhibitor 7%.
Screening CCOc1ccc(CCNC(=O)c2ccc3c(c2)N(Cc2ccccc2)C(=O)c2ccccc2S3=O)cc1OCC (stereo unspecified) returned TGFb SMAD3 inh 0%, DT40 TDP1 no CPT 5.8µM*, HepG2 tox -9% and TDP1 cell CPT 16µM*.
Screening CC(C)N(Cc1ccccc1)C(=O)Cn1ncc2c([nH]c3ccccc32)c1=O returned TGFb SMAD3 inh -23%, DT40 TDP1 no CPT inconclusive, HepG2 tox 2% and TDP1 cell CPT -13%.
For Cc1ccccc1C(=O)c1cccn1CC(=O)NCc1ccccc1Cl the results were IL1B secr inh 0, TGFb SMAD3 inh -15%, DT40 TDP1 no CPT 1%, HepG2 tox -33%, TDP1 cell CPT inconclusive and ASM inhibitor -1%.
Screening Cc1cccc(C)c1Nc1c(-c2ccsc2)nc2ncccn12 returned IL1B secr inh 4, TGFb SMAD3 inh -5%, DT40 TDP1 no CPT inconclusive, HepG2 tox 1%, TDP1 cell CPT 15µM* and ASM inhibitor -10%.
COc1ccccc1N1CCN(CC(=O)Nc2cc(C)nn2-c2nc(C)cc(C)n2)CC1 was read as IL1B secr inh 51, TGFb SMAD3 inh 14%, DT40 TDP1 no CPT 3.3µM*, HepG2 tox 15%, TDP1 cell CPT 4.1µM* and ASM inhibitor 5%.
`CC(=O)Nc1nc(CCN2C(=O)c3ccccc3C2=O)cs1` gave IL1B secr inh -6, TGFb SMAD3 inh -1%, DT40 TDP1 no CPT -8%, HepG2 tox -16%, TDP1 cell CPT 10% and ASM inhibitor 0%.
CCCS(=O)(=O)c1c(S(=O)(=O)CCC)c2c(C)cccn2c1C(=O)OC was read as IL1B secr inh -5, TGFb SMAD3 inh -27%, DT40 TDP1 no CPT 13µM*, HepG2 tox -31%, TDP1 cell CPT 13µM* and ASM inhibitor 6%.
Screening CC(=O)Nc1ccc(NC(=O)C(C)c2cccc(C(=O)c3ccccc3)c2)cc1 (stereo unspecified) returned IL1B secr inh -4, TGFb SMAD3 inh 3%, DT40 TDP1 no CPT -26%, HepG2 tox 7%, TDP1 cell CPT 18% and ASM inhibitor -5%.
Cc1nc(Nc2ccccc2Cl)sc1C(=O)Nc1ccccc1 was read as IL1B secr inh inconclusive, TGFb SMAD3 inh 0%, DT40 TDP1 no CPT 21µM*, HepG2 tox -30%, TDP1 cell CPT 18µM* and ASM inhibitor -10%.
Screening CCN1C(=O)/C(=C2\C=Cc3ccccc3N2CC)SC1=S returned IL1B secr inh -4, TGFb SMAD3 inh -14%, DT40 TDP1 no CPT 18µM*, HepG2 tox 1%, TDP1 cell CPT 15µM* and ASM inhibitor -9%.
`O=C(c1c(F)cccc1F)N(Cc1ccccc1)Cc1ccccc1` gave IL1B secr inh inconclusive, TGFb SMAD3 inh -19%, DT40 TDP1 no CPT 12µM*, HepG2 tox -9%, TDP1 cell CPT 12µM* and ASM inhibitor 1%[11.5 µM].
`CCN(c1ccccc1)S(=O)(=O)c1ccc(OC)c(NC(=O)CNC)c1` gave IL1B secr inh 0, TGFb SMAD3 inh -2%, DT40 TDP1 no CPT -27%, HepG2 tox -14%, TDP1 cell CPT 5% and ASM inhibitor 8%.
For Cc1nnc(NC(=O)C2CCN(S(=O)(=O)c3cc([N+](=O)[O-])ccc3Cl)CC2)o1 the results were IL1B secr inh 9, TGFb SMAD3 inh -22%, DT40 TDP1 no CPT 13%, HepG2 tox -17%, TDP1 cell CPT -24% and ASM inhibitor -2%.
Screening CCc1ccc(S(=O)(=O)c2nnn3c2nc(N(CC)Cc2ccccc2)c2cc(Cl)ccc23)cc1 returned TGFb SMAD3 inh -5%, DT40 TDP1 no CPT 16µM*, HepG2 tox -3% and TDP1 cell CPT 9.2µM*.
For Cc1cc2[nH]c(=O)c(=O)[nH]c2cc1S(=O)(=O)N(C)C1CCCCC1 the results were IL1B secr inh 36, TGFb SMAD3 inh -23%, DT40 TDP1 no CPT 21µM*, HepG2 tox -40%, TDP1 cell CPT 21µM* and ASM inhibitor -4%.
`COc1ccc(N2CCN(c3ncnc4c3cnn4-c3ccc(C)c(Cl)c3)CC2)cc1` gave TGFb SMAD3 inh 3%, DT40 TDP1 no CPT -12%, HepG2 tox -3% and TDP1 cell CPT -11%.
Screening Cc1cc(C)cc(OCC(=O)OC(C)C(=O)Nc2c(C)n(C)n(-c3ccccc3)c2=O)c1 (stereo unspecified) returned IL1B secr inh 6, TGFb SMAD3 inh inconclusive, DT40 TDP1 no CPT -3%, HepG2 tox 4%, TDP1 cell CPT -2% and ASM inhibitor 1%.
For CC1(C(=O)NS(=O)(=O)c2ccc(F)cc2F)CCN1C(=O)CC1CCCC1 (stereo unspecified) the results were IL1B secr inh -18, TGFb SMAD3 inh -4%, DT40 TDP1 no CPT 0%, HepG2 tox -10% and TDP1 cell CPT 0%.
For CCC(CC)c1nc(C#N)c(NCc2ccccc2)o1 the results were IL1B secr inh 1, TGFb SMAD3 inh inconclusive, DT40 TDP1 no CPT 21µM*, HepG2 tox -10%, TDP1 cell CPT 23µM* and ASM inhibitor -3%.
`O=C(Nc1cc(S(=O)(=O)N2CCCCCC2)ccc1OCC(F)(F)F)c1cnccn1` gave IL1B secr inh 33, TGFb SMAD3 inh -11%, DT40 TDP1 no CPT inconclusive, HepG2 tox -29%, TDP1 cell CPT inconclusive and ASM inhibitor 2%.
CCSc1ccccc1C(=O)N1CCN(c2nc3ccccc3s2)CC1 was read as TGFb SMAD3 inh inconclusive, DT40 TDP1 no CPT 15µM*, HepG2 tox -13% and TDP1 cell CPT inconclusive.
For NNc1nc2c(-c3ccc(F)cc3)nnn2c2ccccc12 the results were IL1B secr inh -11, TGFb SMAD3 inh -16%, DT40 TDP1 no CPT 12µM*, HepG2 tox -15%, TDP1 cell CPT 10µM* and ASM inhibitor 218%.
Screening CNc1nc(Cl)c(SC)c(NCc2cccc(OC)c2)n1 returned IL1B secr inh 37, TGFb SMAD3 inh -9%, DT40 TDP1 no CPT 23µM*, HepG2 tox -9%, TDP1 cell CPT inconclusive and ASM inhibitor -5%.
